In PubChem BioAssay AID504523 (Broad Institute, 2011) one finds inhibition data, which are given here for 73 molecules.

Each structure is given as a SMILES string. Where “and” joins values, the source holds several entries; their conditions need not be identical. Equal entries are not always repeated. About 490 (0.14%) of roughly 340,000 compounds were called active. The sample holds actives, similar compounds and a random draw of the others, so the mix is not that of the screen. Cut-off read from the data, not from the text of the source: active = inhibition above about 12%; inconclusive = no clear call, values can overlap the other calls; inactive = below about 7.3%. More than one record can exist for a structure, and the calls need not agree.

The target of this assay is Kelch-like ECH-associated protein 1 (Homo sapiens) (UniProt Q14145). The assay is described as follows: disruptors of Keap1 binding to Nrf2 – biochemical, fluorescence polarization, single point, primary screen (AID 504523).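 Note: human Keap1 Kelch domain with fluorescein labeled Nrf2 9mer peptide probe; 0% = neutral control wells and 100% = peptide positive control.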 Conditions: Keap1 Kelch-Nrf2 peptide fluorescence polarization, 1536-well; at 9.4 µM; stronger effect = higher value. For orientation: Fluorescence polarisation rises when a labelled molecule tumbles more slowly, as on binding a larger partner.
Kelch-like ECH-associated protein 1 (Homo sapiens), sequence (Q14145 whole entry, looked up, the tested form may be a part): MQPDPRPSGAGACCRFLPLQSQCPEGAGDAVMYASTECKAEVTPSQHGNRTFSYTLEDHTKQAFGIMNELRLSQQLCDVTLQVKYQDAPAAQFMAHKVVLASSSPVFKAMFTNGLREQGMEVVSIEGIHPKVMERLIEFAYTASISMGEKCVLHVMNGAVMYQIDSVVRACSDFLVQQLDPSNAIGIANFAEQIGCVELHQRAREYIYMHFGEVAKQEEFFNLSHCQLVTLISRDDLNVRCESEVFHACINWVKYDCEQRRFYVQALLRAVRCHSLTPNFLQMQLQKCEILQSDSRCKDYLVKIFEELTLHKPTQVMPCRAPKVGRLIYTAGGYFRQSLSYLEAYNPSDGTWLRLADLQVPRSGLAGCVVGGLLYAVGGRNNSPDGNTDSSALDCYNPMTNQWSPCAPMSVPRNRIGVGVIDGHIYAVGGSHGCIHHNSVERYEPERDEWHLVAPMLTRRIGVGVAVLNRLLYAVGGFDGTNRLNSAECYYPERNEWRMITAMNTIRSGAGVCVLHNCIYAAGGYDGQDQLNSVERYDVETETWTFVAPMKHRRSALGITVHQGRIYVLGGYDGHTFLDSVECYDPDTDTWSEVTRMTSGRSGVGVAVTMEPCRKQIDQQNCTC
Consider `O=C1CC(C(F)(F)C(F)(F)C(F)(F)C(F)(F)F)=Nc2ccccc2N1`, for which the inhibition is -1.59% (inactive).

Take `Cc1nn(C)c(C)c1Sc1ccccc1N`: the inhibition is -2.63% (inactive).

For `Cc1cc(C(=O)NCCc2ccc(Cl)cc2)n(-c2ccccc2)n1`, the inhibition was -8.41% (inactive).

In the case of `CCCc1cc(-c2n[nH]c(=S)n2Cc2ccccc2)cs1`, the inhibition is -5.54% (inactive).

Turning to `O=C(C1=C(O)C(=O)N(CCOCCO)C1c1ccccn1)c1cccs1` (stereo not drawn), the inhibition was 5.97% (inactive).

Consider `CC1(C)C(C=C(Cl)Cl)C1C(=O)NC(O)C(=O)c1ccccc1` (stereo not drawn), for which the inhibition is 1.65% (inactive).

Turning to `CCOC(=O)c1nn(-c2cccc(C)c2)cc1C(=O)c1ccccc1`, the inhibition was 3.24% (inactive).

Turning to `COC(=O)c1sc(N)c(C(=O)OC)c1COC(=O)CNS(=O)(=O)c1ccc(C)cc1`, the inhibition is 2.32% (inactive).

On to `CC(C(=O)O)N1C(=O)c2cccc3cccc1c23` (stereo not drawn), for which the inhibition is -0.759% (inactive).

For `COCCN(C(=O)C(C)N1C(=O)c2ccccc2C1=O)c1c(N)n(CC(C)C)c(=O)[nH]c1=O` (stereo not drawn), the inhibition was -8.05% (inactive).

Take `CSCC[C@H](NC(=O)CCCn1nnc2ccccc2c1=O)C(=O)O`: the inhibition is -3.2% (inactive).

Take `Cc1ccccc1OCC(=O)NCC(=O)OCC(=O)c1ccc2ccccc2c1`: the inhibition is -0.965% (inactive).

With `O=C(Nc1cccc2c1N(C(=O)c1ccco1)CCC2)c1ccco1`, the inhibition is 0.867% (inactive).

As for `CCOc1ccc(S(=O)(=O)N2CCC(C(=O)OCc3ccc(OC)cc3)CC2)cc1`, the inhibition is -2.62% (inactive).

For `COc1ccc(CCNCC(O)Cn2ccc3ccccc32)cc1OC` (stereo not drawn), the inhibition was -7.66% (inactive).

In the case of `CN1CCOC1c1ccc(C2OCCN2C)cc1` (stereo not drawn), the inhibition was 1.77% (inactive).

As for `COc1cccc(CC(=O)N2CCCC(CCC(=O)N3CCN(c4ccccn4)CC3)C2)c1` (stereo not drawn), the inhibition is 2.29% (inactive).

For `Nc1c(C(=O)O)cnn1-c1ccccc1`, the inhibition was 1.79% (inactive).

Turning to `N#Cc1cccc(CSc2ncnc(N)n2)c1`, the inhibition is -4.01% (inactive).

As to `Cc1cc(C)n(-c2nnc(N3CCN(c4ccccc4)CC3)nn2)n1`, the inhibition is -3.51% (inactive).

Turning to `O=C1c2cccc3c([N+](=O)[O-])ccc(c23)C(=O)N1CC1CCCO1` (stereo not drawn), the inhibition is -6.02% (inactive).

With `O=C(NCCOCc1ccc(Cl)cc1)c1ncn[nH]1`, the inhibition is 18.3% (active).

In the case of `Cc1ccc(-n2ncc(C(=O)NC3CC3)c2C2CCN(C(=O)OC(C)(C)C)CC2)c(C)c1`, the inhibition was -3.33% (inactive).

Regarding `CN/C(=C\[N+](=O)[O-])NCCSCc1csc(CN(C)C)n1`, the inhibition is -2.6% (inactive).

On to `O=C(CCNc1n[nH]c(=O)[nH]c1=O)N/N=C\c1ccc(Br)cc1`, for which the inhibition is -2.4% (inactive).

Consider `COc1ccccc1NC(=O)CCN1CCN(c2ccc(Cl)cc2)CC1`, for which the inhibition was 2.69% (inactive).

`O=C(NCc1cccs1)C1CCN(S(=O)(=O)c2ccc3c(c2)OCCO3)CC1`: the inhibition was -2.29% (inactive).

Consider `COc1ccc(Nc2nc(-c3cccnc3)nc3ccccc23)cn1`, for which the inhibition was 20.8% (active).

In the case of `OCCC1CN(Cc2cccc(O)c2)CCN1CCc1ccccc1` (stereo not drawn), the inhibition was -6.53% (inactive).

For `O=C(NCCS(=O)(=O)NCc1ccc(Cl)cc1)c1ccccc1`, the inhibition is -4.29% (inactive).

With `COc1ccc(OC)c2[nH]c(=O)c(CCNC(=O)C(=O)c3c[nH]c4ccccc34)cc12`, the inhibition is -5.41% (inactive).

`Nc1ccccc1SC(C[N+](=O)[O-])c1ccccc1` (stereo not drawn): the inhibition is -4.52% (inactive).

As to `Cc1nn(C)cc1N1C(=O)c2cccc3c(N)ccc(c23)C1=O`, the inhibition was 71% (active).

Take `Oc1cccc(CCc2ccccn2)c1`: the inhibition is 1.31% (inactive).

For `O=c1cnnc(Nc2ccccc2F)[nH]1`, the inhibition was -0.638% (inactive).

`C=C(C)C1CC=C(C)/C(=N\NC(=O)CNc2ccccc2OC)C1` (stereo not drawn): the inhibition was 0.164% (inactive).

In the case of `Cc1ccc(OC(=O)c2cncc(Br)c2)c(C)c1`, the inhibition is 5.58% (inactive).

Regarding `Cc1cc(C)nc(N2C(=O)CC(Cc3ccccc3)C2=O)n1` (stereo not drawn), the inhibition was 2.94% (inactive).

`COc1cccc(CN2CCNC(=O)C2CC(=O)N(C)CCc2ccccn2)c1` (stereo not drawn): the inhibition was -0.18% (inactive).

As to `COC(=O)C[n+]1cccc2ccccc21`, the inhibition was 36.4% (active).

Take `CC1Cc2cc(/C(O)=C3\C(=O)C(=O)N(Cc4cccnc4)C3c3ccccc3F)ccc2O1` (stereo not drawn): the inhibition was -1.04% (inactive).

Consider `CCOC(=O)c1c(C)n(C)c2ccc(OC)c(NC(=O)CN3CCC4(CC3)OCCO4)c12`, for which the inhibition is -2.53% (inactive).

In the case of `O=C(CNCc1ccco1)Nc1cc(S(=O)(=O)N2CCOCC2)ccc1N1CCCC1`, the inhibition was -2.82% (inactive).

Consider `CN(C)c1ccc(C(=S)N2CCN(C(=S)Nc3ccc(Cl)cc3)CC2)cc1`, for which the inhibition is 1.08% (inactive).

On to `CC1(C)Cc2ccccc2-c2nnc(-c3cccc(O)c3)n21`, for which the inhibition was -0.455% (inactive).

Consider `CCOC(=O)C1(Cc2ccccc2C)CCCN(S(C)(=O)=O)C1` (stereo not drawn), for which the inhibition was -4.08% (inactive).

Consider `O=C(CNC(=O)c1ccc(Br)o1)NCC1CCCO1` (stereo not drawn), for which the inhibition is 3.4% (inactive).

Regarding `CCC1CCC2(CC1)NC(=O)N(CC(=O)Nc1ccc(OC)cc1)C2=O` (stereo not drawn), the inhibition was -5.89% (inactive).

As to `c1ccc(-c2cn3c(n2)CCc2ccc4cccnc4c2-3)cc1`, the inhibition is 0.967% (inactive).

As for `Cc1nc2ccccc2n1C(=O)N1CCOCC1`, the inhibition was -5.92% (inactive).

With `CSCC[C@H](NC(=O)NCCc1ccc(F)cc1)C(=O)O`, the inhibition was 1.87% (inactive).

On to `CN(Cc1nc2ccccc2c(=O)[nH]1)Cc1cc(=O)oc2ccc3ccccc3c12`, for which the inhibition was -4.19% (inactive).

Consider `COc1ccc(CCNC(=O)COC(=O)Cc2cccc(F)c2)cc1`, for which the inhibition was -1.56% (inactive).

Turning to `Cc1ccc(F)cc1NC(=O)N1CCCN(c2ccc(C(F)(F)F)cn2)CC1`, the inhibition was -5.94% (inactive).

Regarding `CN(CCOc1ccc(CC2SC(=O)NC2=O)cc1)c1ccccn1` (stereo not drawn), the inhibition was 44.6% (active) and -1.69% (inactive).

For `CCCC(NC(=O)c1ccccc1)c1nc2ccccc2n1Cc1ccc(C(=O)OC)o1` (stereo not drawn), the inhibition was -2.49% (inactive).

On to `COc1ccc(CCn2c(NN=C3CCCC3)nc3c2c(=O)[nH]c(=O)n3C)cc1`, for which the inhibition was 1.25% (inactive).

As for `COc1ccc(CNCCCO)cc1OC`, the inhibition was -3.09% (inactive).

Regarding `CC[C@H]1OC(=O)[C@H](C)[C@@H](O[C@H]2C[C@@](C)(OC)[C@@H](O)[C@H](C)O2)[C@H](C)[C@@H](O[C@@H]2O[C@H](C)C[C@H](N(C)C)[C@H]2O)[C@](C)(O)C[C@@H](C)[C@@H]2N[C@@H](COCCOC)O[C@H]([C@H]2C)[C@]1(C)O`, the inhibition is 1.21% (inactive).

Consider `CCCCCNC(=O)C1c2ccccc2Oc2ccccc21`, for which the inhibition was -1.43% (inactive).

In the case of `Cc1noc(C)c1COC(=O)Cn1c(C)nc2ccccc21`, the inhibition is 1.41% (inactive).

For the molecule `CCOC(=O)CC(NC(=O)C1c2ccccc2Oc2ccccc21)c1ccc(C)cc1` (stereo not drawn), the inhibition is -0.485% (inactive).

`Cc1ccc2c(c1)N(CC(=O)N1CCC(C)CC1)C(=O)c1cccnc1O2`: the inhibition was -0.762% (inactive).

Consider `Cc1ccc(CC2CC(=O)N(c3nc(C)cc(C)n3)C2=O)cc1` (stereo not drawn), for which the inhibition is 1.11% (inactive).

Take `Cc1nonc1C1CCCN1Cc1nc(-c2ccc(F)cc2F)oc1C` (stereo not drawn): the inhibition was -5.07% (inactive).

For the molecule `COc1cc(NC(=O)c2ccccc2NS(=O)(=O)c2ccc(Cl)s2)cc(OC)c1`, the inhibition was -7.91% (inactive).

For the molecule `COc1ccccc1CNC(=O)C1Cc2ccccc2C(=O)O1` (stereo not drawn), the inhibition was 0.554% (inactive).

For `COc1cc(NS(=O)(=O)c2ccc(NC(=O)CN3C(=O)c4ccccc4C3=O)cc2)ncn1`, the inhibition was -2.44% (inactive).

As for `COc1ccc(N2C(=O)C(O)C2c2ccc(C)cc2)cc1` (stereo not drawn), the inhibition is -3.41% (inactive).

On to `CCOC(=O)N1CCN(C(=O)COC(=O)c2cccc(S(C)(=O)=O)c2)CC1`, for which the inhibition is 1.11% (inactive).

For the molecule `Cc1cccc(C2c3c(n(C)c(=O)n(C)c3=O)N=C3c4ccccc4C(=O)C32)c1` (stereo not drawn), the inhibition was -0.0535% (inactive).

For the molecule `Cc1c(C(=O)NC(=S)NCc2cccnc2)oc2ccccc12`, the inhibition was -0.251% (inactive).

For `Cc1ccc(S(=O)(=O)CCC(=O)OCC(=O)N(C)Cc2ccccc2)cc1`, the inhibition was -7.11% (inactive).

By inhibition is commonly meant the drop in the measured response relative to a control, in per cent.
